# Results taken from the supplement of paper PMC11417369.
# ± gives the standard deviation of the averaged measurements. The full ranking holds about 25,000 sequences; the median of “ln(normalized median fluorescence intensity)” is about 10, and the highest 2% start at about 12. This excerpt belongs to a sample that is enriched for the highest values.
# Test system: PfAP2-G AP2 domain (GST-tagged)
# Experiment: gcPBM binding intensity (ln(normalized median fluorescence intensity)); higher = stronger DNA binding
# Summary of the method: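 Binding intensity is defined as the maximum Masliner-normalised natural-log median intensity across replicate spots for either probe orientation. It was measured on an Agilent 4 × 180k array of primer-extended double-stranded 36-bp intergenic genomic probes and negative controls, to which GST-tagged P. falciparum DNA-binding domains made in E. coli were applied for 1 h in 1× PBS with 1% milk, 0.2 mg/ml BSA, 0.5% salmon testes DNA and 0.03% Triton X-100. Detection was by Alexa488 anti-GST antibody and scanning at 488 nm.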
row,Sequence,gcPBM binding intensity (ln)
1,ATATATATATACATATGTACATATAAAATAATTTTG [XGTACX_site3731],11.1 ± 0.74
2,AAGTCAATTTTTTTTTTTTTTTTTTAACTTATTAAT [TGCATGCA_negctrl_site14],9.605 ± 0.078
3,CCCTTTTCTAAATATTGTACGTATAAATTATATTAC [XGTACX_site7676],11.7 ± 0.88
4,TTTTGGATCATTTGTTGTACATATGCAAAAAAAAAA [XGTACX_site3157],11.3 ± 0.91
5,GTTCATAAAAATTTTTGTACCCATAAAATATTCCTC [XGTACX_site8611],11.2 ± 0.65
6,TGTAATATGAAATGTGTACACACGCACCCACAAAAA [CACACA_site8948],11.6 ± 1
7,AAGGAACTATAATATACACACATAAGTGTACTTATA [CACACA_site7816],11.5 ± 1
8,CATATAAAAATGTGCACACACACACCCATATATATT [CACACA_site1526],10.4 ± 0.41
9,TGTCTGTGCGGGTGTACACATTTCATATTACCCAAT [CACACA_site5593],11.8 ± 0.98
10,AGATATTAAAACGTTACACACATTTATATATCTTCT [CACACA_site908],9.74 ± 0.2
11,ATTTAAGGGGTGTATGCACACGACTATTCCGTATGA [CACACA_site4738],10.23 ± 0.092
12,AAAAAAAAAAAAAAAGGTACACAAATACGTCCTGCA [XGTACX_site3354],11.5 ± 0.74
13,AAAAAAAAATTAATATATAAAAGGATATATATATAT [GTGCAC_negctrl_site449],9.77 ± 0.46
14,TATATACATATATGTACACACATTACAGATGTACAT [CACACA_site966],11.7 ± 0.93
15,TATTCCCCCAAACACACACACACACCCACATACCAC [CACACA_site2304],11.1 ± 0.78
16,ATATTAATTCTACATTGTACACATGAAAAAATATAA [XGTACX_site8759],11.4 ± 0.96
17,AAATAAAATTTTTGTTGTACTTATTTTTAGTATACT [XGTACX_site4254],11.5 ± 0.81
18,TTTTTTTTTTTCTTTTGTACGTATAAAATTATATAA [XGTACX_site2453],11.5 ± 0.66
19,TATATTTATTTATTCTGTACTGAAGACAGTTATGTA [XGTACX_site8857],10.8 ± 0.58
20,AAATAAAAAAGTAGTACACACTTCACGATATTTTTT [CACACA_site6015],11.6 ± 1
21,AACAGACATAGACACACACACATATATTTATTTATA [CACACA_site7571],10.11 ± 0.085
22,AAAGAATAATTAAATACACACATATTACAGTAAAAA [CACACA_site2450],10.03 ± 0.092
23,AAATTATTTCTTTGCGCATGTAGCTTTTATACTATT [TGCATGCA_site819],9.98 ± 0.16
24,AACAATGTTTTCTTGTGTACACATCATTAAAGAAAA [XGTACX_site4726],11.6 ± 0.88
25,GTATTCATGCTAAAGGTGCAATAATTTTTATAATAA [GTGCAC_site9603],10.2 ± 0.21
26,ATTTTTTTTGCTAAGTGTACACAAATGTTTATTAAT [XGTACX_site7440],11.7 ± 0.81
27,TATATATATACATACGTACACACAAATATTAAAATA [CACACA_site1950],11.8 ± 1.2
